mHTT CaM bind = mHTT-calmodulin interaction abrogation; AID 1671202; actives 3.6% (n = 190,000); inhibition, % at 15 µM; AlphaScreen His-mHTT/GST-CaM binding, luminescence;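 also: 0% = both proteins with DMSO and 100% = one protein alone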
Target sequence (P42858 whole entry, looked up, stated change not applied): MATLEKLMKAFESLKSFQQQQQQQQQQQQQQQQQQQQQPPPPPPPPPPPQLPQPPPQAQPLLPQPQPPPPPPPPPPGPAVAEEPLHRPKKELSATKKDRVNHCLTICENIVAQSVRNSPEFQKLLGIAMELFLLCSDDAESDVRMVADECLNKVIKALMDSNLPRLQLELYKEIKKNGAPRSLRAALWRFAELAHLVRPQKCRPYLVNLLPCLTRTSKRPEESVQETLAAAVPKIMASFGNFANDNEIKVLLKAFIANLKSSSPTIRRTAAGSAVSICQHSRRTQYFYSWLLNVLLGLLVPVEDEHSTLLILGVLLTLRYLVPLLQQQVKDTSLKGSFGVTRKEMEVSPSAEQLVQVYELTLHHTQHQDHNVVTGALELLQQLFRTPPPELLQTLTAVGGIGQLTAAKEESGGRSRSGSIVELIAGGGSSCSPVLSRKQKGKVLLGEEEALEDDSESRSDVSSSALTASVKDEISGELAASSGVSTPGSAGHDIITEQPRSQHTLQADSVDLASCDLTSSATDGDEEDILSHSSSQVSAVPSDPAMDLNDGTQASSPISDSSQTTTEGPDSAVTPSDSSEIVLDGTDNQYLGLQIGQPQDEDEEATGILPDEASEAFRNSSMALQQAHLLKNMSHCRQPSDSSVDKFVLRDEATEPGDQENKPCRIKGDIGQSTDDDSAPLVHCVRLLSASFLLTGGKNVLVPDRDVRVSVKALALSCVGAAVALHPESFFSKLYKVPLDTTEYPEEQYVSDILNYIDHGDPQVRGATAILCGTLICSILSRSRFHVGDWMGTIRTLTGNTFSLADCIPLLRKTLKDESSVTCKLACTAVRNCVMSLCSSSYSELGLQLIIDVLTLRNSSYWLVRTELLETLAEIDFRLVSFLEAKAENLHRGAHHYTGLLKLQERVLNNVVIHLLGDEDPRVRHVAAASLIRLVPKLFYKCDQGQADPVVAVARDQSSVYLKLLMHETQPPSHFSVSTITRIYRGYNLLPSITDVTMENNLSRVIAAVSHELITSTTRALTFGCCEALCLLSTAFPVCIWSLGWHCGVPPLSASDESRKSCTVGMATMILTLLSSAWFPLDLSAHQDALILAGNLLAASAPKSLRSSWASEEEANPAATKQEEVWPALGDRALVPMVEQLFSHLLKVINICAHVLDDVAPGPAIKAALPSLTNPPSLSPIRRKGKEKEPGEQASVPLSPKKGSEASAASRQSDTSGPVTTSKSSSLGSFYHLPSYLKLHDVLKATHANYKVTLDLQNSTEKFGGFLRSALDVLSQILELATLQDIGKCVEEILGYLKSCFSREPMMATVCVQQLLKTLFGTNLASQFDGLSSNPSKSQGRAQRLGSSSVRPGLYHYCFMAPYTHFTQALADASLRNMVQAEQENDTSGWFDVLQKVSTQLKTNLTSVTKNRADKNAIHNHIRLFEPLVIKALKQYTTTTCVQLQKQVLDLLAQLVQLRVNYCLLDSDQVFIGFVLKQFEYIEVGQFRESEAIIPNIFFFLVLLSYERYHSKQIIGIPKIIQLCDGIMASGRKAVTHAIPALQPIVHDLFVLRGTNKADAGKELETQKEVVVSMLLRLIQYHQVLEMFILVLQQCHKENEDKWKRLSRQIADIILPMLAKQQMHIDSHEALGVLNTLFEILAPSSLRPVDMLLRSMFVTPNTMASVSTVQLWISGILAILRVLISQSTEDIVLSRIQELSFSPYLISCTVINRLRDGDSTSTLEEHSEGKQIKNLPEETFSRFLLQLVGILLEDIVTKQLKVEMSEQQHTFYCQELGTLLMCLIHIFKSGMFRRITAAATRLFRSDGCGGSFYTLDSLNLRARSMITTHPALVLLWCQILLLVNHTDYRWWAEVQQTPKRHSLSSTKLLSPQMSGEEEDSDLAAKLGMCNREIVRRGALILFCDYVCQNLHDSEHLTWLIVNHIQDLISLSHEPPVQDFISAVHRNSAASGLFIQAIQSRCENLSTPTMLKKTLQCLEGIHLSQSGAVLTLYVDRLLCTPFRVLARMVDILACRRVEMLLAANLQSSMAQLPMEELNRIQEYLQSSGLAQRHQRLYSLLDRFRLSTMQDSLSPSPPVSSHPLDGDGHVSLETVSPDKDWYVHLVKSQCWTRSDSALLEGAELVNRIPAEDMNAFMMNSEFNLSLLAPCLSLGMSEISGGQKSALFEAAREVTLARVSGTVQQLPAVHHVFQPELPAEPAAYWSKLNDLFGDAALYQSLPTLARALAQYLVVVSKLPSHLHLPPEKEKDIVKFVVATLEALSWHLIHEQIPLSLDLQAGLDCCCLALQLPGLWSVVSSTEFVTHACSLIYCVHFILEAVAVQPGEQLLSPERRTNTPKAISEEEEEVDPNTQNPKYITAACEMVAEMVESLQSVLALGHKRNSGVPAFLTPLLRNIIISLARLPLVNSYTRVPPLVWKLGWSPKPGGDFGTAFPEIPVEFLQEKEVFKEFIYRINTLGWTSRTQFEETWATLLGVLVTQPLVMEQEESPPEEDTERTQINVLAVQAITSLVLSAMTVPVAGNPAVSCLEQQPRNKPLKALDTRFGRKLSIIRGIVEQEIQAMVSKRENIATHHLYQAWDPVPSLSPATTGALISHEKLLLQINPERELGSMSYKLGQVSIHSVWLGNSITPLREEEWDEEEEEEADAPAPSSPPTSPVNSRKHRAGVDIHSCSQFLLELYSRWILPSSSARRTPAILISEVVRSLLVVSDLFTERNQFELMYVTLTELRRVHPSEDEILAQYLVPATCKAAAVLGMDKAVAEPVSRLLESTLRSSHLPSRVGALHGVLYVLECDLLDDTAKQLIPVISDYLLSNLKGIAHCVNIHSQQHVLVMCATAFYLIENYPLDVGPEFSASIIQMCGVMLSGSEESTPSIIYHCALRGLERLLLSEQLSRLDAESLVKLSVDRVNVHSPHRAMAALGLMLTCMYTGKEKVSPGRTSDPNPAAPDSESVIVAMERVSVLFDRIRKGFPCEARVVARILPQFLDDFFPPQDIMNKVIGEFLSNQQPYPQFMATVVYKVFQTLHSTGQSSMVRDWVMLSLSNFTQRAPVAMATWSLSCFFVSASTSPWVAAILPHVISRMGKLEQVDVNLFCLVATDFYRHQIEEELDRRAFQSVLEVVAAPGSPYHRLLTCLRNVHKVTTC
Pf apPOL inh = Pf-apPOL DNA polymerase inhibition | Recombinant Pf-apPOL, molecular beacon fluorescence, 1.5 h | inhibition, % at 10 µM | actives 0.25% (n = 210,000) | AID 1794808
An asterisk follows results filed as active; i = inactive; / = no result shown; ! = a repeat was not active. Hits are enriched below; roughly 3.5% of the tested compounds scored in any of these assays. Rule as the data show it: active = inhibition above about 50%; inactive = the rest.

SMILES	mHTT CaM bind	Pf apPOL inh
CC1Cc2ccccc2N1C(=O)Cc1cc(-c2ccco2)on1 (stereo unspecified)	0	-3
CN1C(=CC=C2C(=O)Oc3ccccc3C2=O)C(C)(C)c2ccccc21	-7	i
O=C1c2nc3ccccn3c2C(=O)N1Cc1ccccc1	9	-6
CC(=O)Nc1ccc(C(=O)N2CCc3ccccc32)cc1	23	-3
O=C(CN1C(=O)CSc2ccccc21)NCc1ccccn1	24	-20
CCOc1ccc(C2CC(c3ccccc3O)=NN2)cc1 (stereo unspecified)	17	-1
O=C(CNS(=O)(=O)c1cccs1)N1CCc2ccccc2C1	-5	-6
Cn1cc(CCC(=O)NCc2ccco2)c2ccccc21	3	-12
COc1ccccc1Nc1nc(-c2ccc(OC)c(OC)c2)cs1	41	-2
CN1CCN(C(=O)c2cnc(-c3ccccc3)nc2N2CCSCC2)CC1	97*	-10
Fc1ccc(NC(=S)Nc2cccc3ccccc23)cc1	-2	/
COc1ccc(NC(=O)C[C@H]2C(=O)N(c3ccccc3)C[C@@H]2Cc2ccccc2)cc1	18	-7
O=[N+]([O-])c1c(Cl)cc(O)c2c1C1C=CCC1C(c1ccc(Cl)cc1)N2 (stereo unspecified)	88*	0
CC(=O)N1CCC(n2c(C)nc(C(=O)Nc3ccc(Oc4ccccc4)cc3)c2C)CC1	52*	-2
O=[N+]([O-])c1ccc(C2Nc3cc(Br)ccc3C3C=CCC32)cc1 (stereo unspecified)	40	/
OCCCn1c(-c2ccccc2)csc1=Nc1ccccc1	51*	-1
Cc1cc2n(n1)CCCN2C(=O)CCC(=O)N1CCN(c2cc(Cl)ccc2C)CC1	87*	0
CC1=NN(c2ccccc2)C(=O)/C1=C\c1cc(C)n(-c2cccc([N+](=O)[O-])c2)c1C	0	4
COCC(C)NC(=O)c1cccc(Cl)c1 (stereo unspecified)	-6	-2
CC(C)(CC(=O)O)CC(=O)N1CCN(c2ncccn2)CC1	/	3
O=C1NC(=Nc2cccc(Cl)c2Cl)S/C1=C\c1ccc(O)c(O)c1	83*	-2
COc1cc(C(CCN2CCCC2)c2c(OC)cc(OC)c3ccc(=O)oc23)cc(OC)c1OC (stereo unspecified)	8	-3
O=C(Cc1cccs1)NCCOc1ccc(-c2ccccn2)nn1	100*	-2
COCc1nnc(NC(=O)C23CC4CC(CC(C4)C2)C3)s1	1	/
COc1ccc(Cl)cc1Nc1nc(-c2ccncc2)cs1	-2	-3
SMILES	mHTT CaM bind	Pf apPOL inh
Cn1nc([N+](=O)[O-])nc1Sc1nc2ccccc2n1C	-3	-5
COc1ccc(-c2nnc(NC(=O)c3ccc(OC)c(OC)c3)o2)cc1	50*	-7
N#CC1C(=N)OC2=C(C(=O)CCC2)C1c1ccc2noc(-c3ccccc3)c2c1 (stereo unspecified)	11	-9
Cc1cc2c(C(C)C)c(O)c(O)c(C=O)c2c(O)c1-c1c(C)cc2c(C(C)C)c(O)c(O)c(C=O)c2c1O	/	88*!
CCC(C(=O)Nc1ccccn1)c1ccccc1 (stereo unspecified)	-4	2
CCN1c2cc(C(=O)NCc3cccc(Cl)c3)ccc2C(=O)N2CCCCC21 (stereo unspecified)	-58	-2
Cc1ccc(N2C(=O)C3C4C=CC(C5CC45)C3C2=O)cc1Cl (stereo unspecified)	0	2
Cc1ccc(OCC(=O)N2CCCCC2CCN2CCCCC2)cc1C (stereo unspecified)	54*	-7
OCCN=c1scc(-c2ccc(Br)cc2)n1-c1ccccc1	60*	-1
Cc1ccc(NC(=O)N2CCc3nc(-c4ccc(Cl)cc4)ncc3C2)cc1C	-2	-4
CC(=O)Nc1nc(C)c(-c2csc(Nc3ccc(N(C)C)cc3)n2)s1	96*	-4
N#CC(=Cc1ccc(C(F)(F)F)cc1)c1csc2ccccc12	/	0
CCC1Oc2ccc(Cl)cc2N(CC(=O)NCCCOC)C1=O (stereo unspecified)	-9	-13
CS(=O)(=O)c1ccccc1NC(=O)C1CCCCN1S(=O)(=O)c1cccs1 (stereo unspecified)	-2	-1
C=CCOC(=O)Oc1ccc2c(=O)c(-c3ccccc3OC)coc2c1	23	8
Cc1ccccc1N1C=C(C#N)S(=O)(=O)c2ccc(Cl)cc21	-4	2
CC(C)CN(CC(C)C)C(=O)C1CCCN(c2ncnc3c2nc2n3CCCCC2)C1 (stereo unspecified)	14	2
Cc1cc(C)cc(NC(=O)OCCN2CCN(Cc3ccccc3)CCC2=O)c1	2	-4
Cc1ccc(C2CCCN2C(=O)Cc2ccc(F)cc2)cc1 (stereo unspecified)	11	-5
COc1cc(/C=C2/C(=O)N(c3ccccc3)N=C2C)cc(OC)c1O	52*	-5
N#CC(=Cc1c(Cl)cccc1Cl)S(=O)(=O)c1ccc(Cl)cc1	/	-5
CCCCNC(=O)C1CC(=O)N(CCc2ccccc2)C1 (stereo unspecified)	-4	-1
CC(=O)c1c(C)nc(C)c(C(C)=O)c1-c1ccccc1	0	1
O=C(NNC(=NS(=O)(=O)c1ccc(-n2nc(C(F)(F)F)cc2-c2cccs2)cc1)N1CCCC1)c1ccc(Cl)cc1	/	-9
COc1cc(CN2CCN(c3ccccc3C)CC2)c([N+](=O)[O-])cc1OC	23	0
SMILES	mHTT CaM bind	Pf apPOL inh
CC(C)(C)N1C(=O)C(c2ccccc2)SC1=NN=Cc1cccc([N+](=O)[O-])c1 (stereo unspecified)	/	-6
Oc1c(Br)cc(C=Nc2ccc(N3CCOCC3)cc2)c(O)c1Br	45	6
COc1ccc(C(=O)Nc2cccc(Cl)c2C)cc1I	-4	-4
Cc1nn(C)cc1CN1CCC(c2nncn2-c2ccccc2)CC1	0	3
O=C(NC1CCS(=O)(=O)C1)c1ccc2c(c1)OCO2 (stereo unspecified)	-10	-6
N#CC1=C(N)Oc2n[nH]c(-c3ccccn3)c2C1c1ccc(O)cc1 (stereo unspecified)	80*	-2
COc1cc(C(CCN2CCOCC2)c2c(OC)cc(OC)c3c2OC(=O)CC3c2ccc(N(C)C)cc2)cc(OC)c1OC (stereo unspecified)	74*	-6
CC(=O)Nc1ccc(Oc2nc(C)nc3sc4c(c23)CCC4)cc1	0	0
CC(=O)Oc1ccc2c(=O)c(-c3ccc4c(c3)OCCO4)coc2c1	1	-4
CCOc1ccccc1NS(=O)(=O)c1ccc2[nH]c3c(c2c1)CCCC3	26	-3
Cc1ccc2c(c1)NC1(CCN(C(=O)c3ccc(F)cc3)CC1)c1cccn1-2	87*	-5
Cc1ccc(C)c(NC(=O)COc2cc(C)nc(N3CCC(C)CC3)n2)c1	-4	1
Cc1[nH]nc(SCC(=O)Nc2cc(Br)ccc2O)c1[N+](=O)[O-]	52*	1
Cc1ccc(S(=O)(=O)N2CCC(CCNC(=O)Nc3ccccc3)CC2)cc1	53*	-3

From PubChem BioAssay
